These results are taken from publication PMC7862700, “An all-to-all approach to the identification of sequence-specific readers for epigenetic DNA modifications on cytosine”.

Holding throughout (test): DAPPL (digital affinity profiling via proximity ligation, sequencing); 10 mM Tris-HCl pH 7.5, 50 mM NaCl, 1 mM DTT, 4% glycerol, room temperature, 30 min; GST-TFs on glutathione beads, 16-mer random dsDNA library, 0.1% formaldehyde crosslink after washing; high values mean tight binding
One assay deals with T1, FLI1 (Homo sapiens, UniProt Q01543 1-452).
T1 sequence: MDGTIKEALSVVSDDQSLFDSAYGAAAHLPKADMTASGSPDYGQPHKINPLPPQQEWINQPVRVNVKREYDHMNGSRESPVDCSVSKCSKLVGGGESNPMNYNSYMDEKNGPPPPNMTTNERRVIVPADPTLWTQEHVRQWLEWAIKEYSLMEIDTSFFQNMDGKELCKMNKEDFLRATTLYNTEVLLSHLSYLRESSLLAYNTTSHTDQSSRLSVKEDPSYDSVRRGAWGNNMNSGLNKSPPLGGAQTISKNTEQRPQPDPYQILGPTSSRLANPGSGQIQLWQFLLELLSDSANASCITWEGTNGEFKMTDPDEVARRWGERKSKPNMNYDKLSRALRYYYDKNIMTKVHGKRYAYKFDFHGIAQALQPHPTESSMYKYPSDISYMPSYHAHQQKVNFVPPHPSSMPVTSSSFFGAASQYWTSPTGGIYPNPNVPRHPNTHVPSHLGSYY
The following applies: protein: recombinant; tags: N-terminal GST; dsDNA, one strand shown. In outline:
(§1)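 Human transcription factors were made in yeast as GST fusions, captured on glutathione beads and barcoded with DNA. With a tag-only sample included, the pool was incubated with 200 nmole of a random double-stranded 16-mer DNA library in Tris/NaCl/DTT/glycerol buffer at room temperature for 30 min, then crosslinked with 0.1% formaldehyde after washing, ligated by proximity, amplified and sequenced. For binding signal, each hexamer's read frequency for a factor is divided by its frequency for the tag-only sample.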

Another assay deals with T2, ELK1 (Homo sapiens, UniProt P19419 1-428).
T2 sequence: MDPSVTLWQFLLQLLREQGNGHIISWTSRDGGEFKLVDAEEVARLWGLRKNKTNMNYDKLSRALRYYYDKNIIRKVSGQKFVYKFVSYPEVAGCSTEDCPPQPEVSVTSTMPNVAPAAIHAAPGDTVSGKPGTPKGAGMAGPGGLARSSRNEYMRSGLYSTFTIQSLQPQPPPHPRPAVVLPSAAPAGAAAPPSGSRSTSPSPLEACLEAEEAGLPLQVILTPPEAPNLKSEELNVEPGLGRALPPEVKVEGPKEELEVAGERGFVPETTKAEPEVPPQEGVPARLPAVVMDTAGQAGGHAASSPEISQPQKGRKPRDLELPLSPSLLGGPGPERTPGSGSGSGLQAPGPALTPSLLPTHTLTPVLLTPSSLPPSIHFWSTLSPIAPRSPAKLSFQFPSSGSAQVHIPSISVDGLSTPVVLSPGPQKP
The following applies: protein: recombinant; tags: N-terminal GST; dsDNA, one strand shown. In outline: as §1

Another assay concerns the target T3, GABPA (Homo sapiens, UniProt Q06546 1-454).
T3 sequence: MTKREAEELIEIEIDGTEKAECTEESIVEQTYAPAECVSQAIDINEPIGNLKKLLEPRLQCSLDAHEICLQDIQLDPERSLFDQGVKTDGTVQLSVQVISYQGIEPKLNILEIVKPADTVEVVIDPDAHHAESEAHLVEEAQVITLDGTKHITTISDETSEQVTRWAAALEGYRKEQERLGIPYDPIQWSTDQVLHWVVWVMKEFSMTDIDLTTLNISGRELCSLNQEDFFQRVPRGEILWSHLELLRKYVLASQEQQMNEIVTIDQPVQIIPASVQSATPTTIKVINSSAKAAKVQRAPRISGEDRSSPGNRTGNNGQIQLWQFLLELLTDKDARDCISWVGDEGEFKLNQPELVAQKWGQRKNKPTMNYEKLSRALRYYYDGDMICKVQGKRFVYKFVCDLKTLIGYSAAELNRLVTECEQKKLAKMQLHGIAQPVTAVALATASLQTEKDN
The following applies: protein: recombinant; tags: N-terminal GST; dsDNA, one strand shown. The method, boiled down: as §1

The next assay addresses T4, ERG (Homo sapiens, UniProt P11308 1-479).
T4 sequence: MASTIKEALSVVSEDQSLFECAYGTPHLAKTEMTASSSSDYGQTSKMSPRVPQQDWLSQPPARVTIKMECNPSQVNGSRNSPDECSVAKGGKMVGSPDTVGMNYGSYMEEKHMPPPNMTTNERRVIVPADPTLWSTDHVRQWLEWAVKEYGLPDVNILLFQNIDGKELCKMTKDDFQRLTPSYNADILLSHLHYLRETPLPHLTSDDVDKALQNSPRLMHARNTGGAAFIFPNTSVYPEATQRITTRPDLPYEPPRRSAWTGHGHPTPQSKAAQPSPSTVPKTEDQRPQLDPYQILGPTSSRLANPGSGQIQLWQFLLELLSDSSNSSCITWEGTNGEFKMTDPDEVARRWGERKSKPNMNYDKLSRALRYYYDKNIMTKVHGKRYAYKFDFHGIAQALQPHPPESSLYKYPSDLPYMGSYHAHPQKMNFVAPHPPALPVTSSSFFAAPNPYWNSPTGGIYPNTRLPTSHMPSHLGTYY
The note with it: protein: recombinant; tags: N-terminal GST; dsDNA, one strand shown. The method, boiled down: as §1

A further assay deals with ELF1 (Homo sapiens, UniProt P32519 1-619). The following applies: protein: recombinant; tags: N-terminal GST; dsDNA, one strand shown. In outline: as §1
Sequence of ELF1 (P32519 whole entry): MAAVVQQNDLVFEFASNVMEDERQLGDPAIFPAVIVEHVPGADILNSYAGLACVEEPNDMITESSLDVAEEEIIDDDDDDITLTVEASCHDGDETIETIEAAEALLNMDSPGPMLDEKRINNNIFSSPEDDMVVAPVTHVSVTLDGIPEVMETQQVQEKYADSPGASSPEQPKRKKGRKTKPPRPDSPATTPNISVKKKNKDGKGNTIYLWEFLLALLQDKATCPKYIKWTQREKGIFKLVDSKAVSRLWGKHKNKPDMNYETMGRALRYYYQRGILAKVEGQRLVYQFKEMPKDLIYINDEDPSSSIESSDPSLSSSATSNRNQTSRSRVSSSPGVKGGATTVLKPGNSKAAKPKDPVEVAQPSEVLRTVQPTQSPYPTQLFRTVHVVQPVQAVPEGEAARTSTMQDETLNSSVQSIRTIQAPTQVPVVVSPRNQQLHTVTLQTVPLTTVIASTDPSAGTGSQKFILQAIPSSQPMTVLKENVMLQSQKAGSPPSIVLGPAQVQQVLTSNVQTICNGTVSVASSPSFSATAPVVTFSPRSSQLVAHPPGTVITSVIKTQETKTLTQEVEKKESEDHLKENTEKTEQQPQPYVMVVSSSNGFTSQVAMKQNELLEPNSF
The next assay has as its target T5, EHF (Homo sapiens, UniProt Q9NZC4 1-300).
T5 sequence: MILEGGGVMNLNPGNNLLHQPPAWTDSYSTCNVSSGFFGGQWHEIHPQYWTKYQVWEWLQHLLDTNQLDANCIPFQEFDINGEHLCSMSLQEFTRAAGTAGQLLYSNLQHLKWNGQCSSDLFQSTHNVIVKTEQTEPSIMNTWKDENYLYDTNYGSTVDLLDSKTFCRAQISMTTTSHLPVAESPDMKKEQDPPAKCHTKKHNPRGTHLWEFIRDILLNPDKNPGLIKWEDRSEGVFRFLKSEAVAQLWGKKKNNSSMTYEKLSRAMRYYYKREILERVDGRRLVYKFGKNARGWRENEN
The note with it: protein: recombinant; tags: N-terminal GST; dsDNA, one strand shown. The method, boiled down: as §1

The target in another assay is SPI1 (Homo sapiens, UniProt P17947 1-270). The following applies: protein: recombinant; tags: N-terminal GST; dsDNA, one strand shown. In outline:
as §1

The target of another assay is SPIB (Homo sapiens, UniProt Q01892 1-262). The following applies: protein: recombinant; tags: N-terminal GST; dsDNA, one strand shown. The method, boiled down:
as §1

The next assay addresses T6, ELK3 (Homo sapiens, UniProt P41970 1-407).
T6 sequence: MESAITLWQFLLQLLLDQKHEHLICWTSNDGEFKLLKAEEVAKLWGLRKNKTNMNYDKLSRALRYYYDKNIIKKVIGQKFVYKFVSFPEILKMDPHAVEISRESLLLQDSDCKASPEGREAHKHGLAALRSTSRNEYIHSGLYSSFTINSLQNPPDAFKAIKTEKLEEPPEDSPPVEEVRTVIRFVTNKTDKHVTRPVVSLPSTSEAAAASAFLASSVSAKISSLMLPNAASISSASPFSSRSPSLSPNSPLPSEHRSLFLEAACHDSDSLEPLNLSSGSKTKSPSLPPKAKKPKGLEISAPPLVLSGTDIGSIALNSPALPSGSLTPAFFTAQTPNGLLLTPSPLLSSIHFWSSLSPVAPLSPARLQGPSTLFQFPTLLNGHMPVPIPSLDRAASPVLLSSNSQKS
The following applies: protein: recombinant; tags: N-terminal GST; dsDNA, one strand shown. The method, boiled down: as §1

The next assay addresses T7, FEV (Homo sapiens, UniProt Q99581 1-238).
T7 sequence: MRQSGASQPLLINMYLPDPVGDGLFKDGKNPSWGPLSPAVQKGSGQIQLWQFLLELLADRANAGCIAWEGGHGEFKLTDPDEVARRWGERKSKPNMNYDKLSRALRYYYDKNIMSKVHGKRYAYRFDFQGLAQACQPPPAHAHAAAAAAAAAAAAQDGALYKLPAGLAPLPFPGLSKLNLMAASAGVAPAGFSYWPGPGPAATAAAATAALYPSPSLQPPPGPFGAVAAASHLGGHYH
The following applies: protein: recombinant; tags: N-terminal GST; dsDNA, one strand shown. In outline:
as §1

The next assay has as its target ETV5 (Homo sapiens, UniProt P41161 1-510). The note with it: protein: recombinant; tags: N-terminal GST; dsDNA, one strand shown. The method, boiled down: as §1
The target in a further assay is HSF1 (Homo sapiens, UniProt Q00613 1-529). The following applies: protein: recombinant; tags: N-terminal GST; chain copies: 3; dsDNA, one strand shown. In outline:
as §1

Another assay deals with T8, SPIC (Homo sapiens, UniProt Q8N5J4 1-248).
T8 sequence: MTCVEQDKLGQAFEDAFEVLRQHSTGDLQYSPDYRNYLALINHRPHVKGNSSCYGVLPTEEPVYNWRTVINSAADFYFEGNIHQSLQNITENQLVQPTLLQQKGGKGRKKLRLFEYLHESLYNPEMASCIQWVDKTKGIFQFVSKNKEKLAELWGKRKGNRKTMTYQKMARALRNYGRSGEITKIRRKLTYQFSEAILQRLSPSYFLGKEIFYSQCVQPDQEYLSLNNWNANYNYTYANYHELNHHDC
The note with it: protein: recombinant; tags: N-terminal GST; dsDNA, one strand shown. The method, boiled down: as §1

Another assay has as its target ELF4 (Homo sapiens, UniProt Q99607 1-663). The note with it: protein: recombinant; tags: N-terminal GST; dsDNA, one strand shown. In outline: as §1
The next assay concerns the target T9, ELK4 (Homo sapiens, UniProt P28324-2 1-405).
T9 sequence: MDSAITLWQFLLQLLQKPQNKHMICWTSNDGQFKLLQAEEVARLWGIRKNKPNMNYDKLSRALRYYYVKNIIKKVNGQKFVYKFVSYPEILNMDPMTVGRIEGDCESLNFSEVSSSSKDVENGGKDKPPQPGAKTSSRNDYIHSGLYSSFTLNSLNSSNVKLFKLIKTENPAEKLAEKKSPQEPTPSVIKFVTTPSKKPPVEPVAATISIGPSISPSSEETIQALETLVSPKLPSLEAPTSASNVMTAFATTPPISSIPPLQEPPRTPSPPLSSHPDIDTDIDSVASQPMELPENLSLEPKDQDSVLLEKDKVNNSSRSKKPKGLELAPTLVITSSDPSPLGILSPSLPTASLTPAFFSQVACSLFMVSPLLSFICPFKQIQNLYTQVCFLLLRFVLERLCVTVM
The following applies: protein: recombinant; tags: N-terminal GST; dsDNA, one strand shown. In outline: as §1

In the next assay the target is T10, ETV2 (Homo sapiens, UniProt O00321 1-342).
T10 sequence: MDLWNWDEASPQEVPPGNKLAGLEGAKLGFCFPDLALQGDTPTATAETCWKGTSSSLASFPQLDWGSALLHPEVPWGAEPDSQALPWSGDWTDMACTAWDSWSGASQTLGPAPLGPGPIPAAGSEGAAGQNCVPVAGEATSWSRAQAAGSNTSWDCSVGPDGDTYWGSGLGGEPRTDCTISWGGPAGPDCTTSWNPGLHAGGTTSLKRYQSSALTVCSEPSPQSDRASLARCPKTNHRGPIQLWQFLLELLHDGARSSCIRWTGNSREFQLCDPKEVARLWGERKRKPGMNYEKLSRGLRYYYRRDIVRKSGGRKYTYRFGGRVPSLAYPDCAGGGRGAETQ
The note with it: protein: recombinant; tags: N-terminal GST; dsDNA, one strand shown. The method, boiled down:
as §1

Another assay has as its target T11, ELF3 (Homo sapiens, UniProt P78545 1-371).
T11 sequence: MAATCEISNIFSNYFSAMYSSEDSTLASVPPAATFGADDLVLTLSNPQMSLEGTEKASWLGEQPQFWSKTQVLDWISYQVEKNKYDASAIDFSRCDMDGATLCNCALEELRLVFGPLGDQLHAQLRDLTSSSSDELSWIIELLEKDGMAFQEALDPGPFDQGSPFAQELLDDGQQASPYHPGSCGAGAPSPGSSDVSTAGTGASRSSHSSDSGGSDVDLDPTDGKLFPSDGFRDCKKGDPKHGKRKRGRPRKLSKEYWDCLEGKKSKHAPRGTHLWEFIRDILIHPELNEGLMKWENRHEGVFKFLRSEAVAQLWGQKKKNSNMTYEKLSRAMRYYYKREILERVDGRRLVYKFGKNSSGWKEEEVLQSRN
The note with it: protein: recombinant; tags: N-terminal GST; dsDNA, one strand shown. In outline: as §1

In a further assay the target is ETV1 (Homo sapiens, UniProt P50549 1-477). The note with it: protein: recombinant; tags: N-terminal GST; dsDNA, one strand shown. In outline: as §1
Sequence of ETV1 (P50549 whole entry): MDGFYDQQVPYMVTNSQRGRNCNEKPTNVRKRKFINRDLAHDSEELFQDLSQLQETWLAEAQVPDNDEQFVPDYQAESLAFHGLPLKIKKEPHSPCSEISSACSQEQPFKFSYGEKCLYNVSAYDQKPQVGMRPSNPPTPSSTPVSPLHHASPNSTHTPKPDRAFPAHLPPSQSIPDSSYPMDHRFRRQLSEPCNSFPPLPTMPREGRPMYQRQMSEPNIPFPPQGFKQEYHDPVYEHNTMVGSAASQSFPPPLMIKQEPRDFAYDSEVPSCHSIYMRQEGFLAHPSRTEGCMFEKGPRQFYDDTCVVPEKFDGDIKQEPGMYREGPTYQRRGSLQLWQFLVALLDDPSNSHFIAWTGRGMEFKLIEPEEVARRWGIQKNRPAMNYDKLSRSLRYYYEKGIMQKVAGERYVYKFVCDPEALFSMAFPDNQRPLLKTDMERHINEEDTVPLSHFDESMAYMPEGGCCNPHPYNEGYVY

Sequence of HSF1 (Q00613 whole entry): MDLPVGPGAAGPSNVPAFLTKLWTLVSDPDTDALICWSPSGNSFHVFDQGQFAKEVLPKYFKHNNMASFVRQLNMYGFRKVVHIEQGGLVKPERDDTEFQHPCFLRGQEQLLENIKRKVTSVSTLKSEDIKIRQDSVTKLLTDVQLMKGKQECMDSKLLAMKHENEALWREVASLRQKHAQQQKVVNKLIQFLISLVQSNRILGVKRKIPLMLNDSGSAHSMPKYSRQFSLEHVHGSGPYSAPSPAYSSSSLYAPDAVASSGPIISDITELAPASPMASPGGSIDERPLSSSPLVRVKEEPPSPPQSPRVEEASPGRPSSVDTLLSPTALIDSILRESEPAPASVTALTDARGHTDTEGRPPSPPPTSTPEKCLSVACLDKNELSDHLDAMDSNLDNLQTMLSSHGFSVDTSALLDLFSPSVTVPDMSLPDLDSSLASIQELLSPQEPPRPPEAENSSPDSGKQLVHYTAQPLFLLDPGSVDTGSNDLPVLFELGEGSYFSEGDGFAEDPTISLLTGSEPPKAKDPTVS
Sequence of ETV5 (P41161 whole entry): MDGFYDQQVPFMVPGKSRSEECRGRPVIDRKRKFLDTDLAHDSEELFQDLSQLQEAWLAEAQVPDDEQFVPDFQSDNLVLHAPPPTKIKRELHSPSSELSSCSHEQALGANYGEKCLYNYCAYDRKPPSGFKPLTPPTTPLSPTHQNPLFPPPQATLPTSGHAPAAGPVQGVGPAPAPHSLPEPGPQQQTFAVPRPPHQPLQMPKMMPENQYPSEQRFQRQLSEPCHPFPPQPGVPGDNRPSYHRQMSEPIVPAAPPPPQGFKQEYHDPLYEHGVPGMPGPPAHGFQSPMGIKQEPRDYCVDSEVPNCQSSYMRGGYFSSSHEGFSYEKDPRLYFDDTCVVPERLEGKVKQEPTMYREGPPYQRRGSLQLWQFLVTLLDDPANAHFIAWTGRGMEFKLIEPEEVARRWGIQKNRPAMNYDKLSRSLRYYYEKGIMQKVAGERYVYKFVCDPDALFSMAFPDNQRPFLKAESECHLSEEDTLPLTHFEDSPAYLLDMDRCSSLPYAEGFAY
Sequence of SPIB (Q01892 whole entry): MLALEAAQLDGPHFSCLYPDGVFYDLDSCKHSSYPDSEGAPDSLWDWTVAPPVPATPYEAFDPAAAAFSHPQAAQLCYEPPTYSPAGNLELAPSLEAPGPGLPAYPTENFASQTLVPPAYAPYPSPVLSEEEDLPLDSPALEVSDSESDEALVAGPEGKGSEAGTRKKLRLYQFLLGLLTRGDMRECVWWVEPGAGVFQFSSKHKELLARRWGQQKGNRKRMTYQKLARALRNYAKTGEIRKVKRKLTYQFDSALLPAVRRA
Sequence of ELF4 (Q99607 whole entry): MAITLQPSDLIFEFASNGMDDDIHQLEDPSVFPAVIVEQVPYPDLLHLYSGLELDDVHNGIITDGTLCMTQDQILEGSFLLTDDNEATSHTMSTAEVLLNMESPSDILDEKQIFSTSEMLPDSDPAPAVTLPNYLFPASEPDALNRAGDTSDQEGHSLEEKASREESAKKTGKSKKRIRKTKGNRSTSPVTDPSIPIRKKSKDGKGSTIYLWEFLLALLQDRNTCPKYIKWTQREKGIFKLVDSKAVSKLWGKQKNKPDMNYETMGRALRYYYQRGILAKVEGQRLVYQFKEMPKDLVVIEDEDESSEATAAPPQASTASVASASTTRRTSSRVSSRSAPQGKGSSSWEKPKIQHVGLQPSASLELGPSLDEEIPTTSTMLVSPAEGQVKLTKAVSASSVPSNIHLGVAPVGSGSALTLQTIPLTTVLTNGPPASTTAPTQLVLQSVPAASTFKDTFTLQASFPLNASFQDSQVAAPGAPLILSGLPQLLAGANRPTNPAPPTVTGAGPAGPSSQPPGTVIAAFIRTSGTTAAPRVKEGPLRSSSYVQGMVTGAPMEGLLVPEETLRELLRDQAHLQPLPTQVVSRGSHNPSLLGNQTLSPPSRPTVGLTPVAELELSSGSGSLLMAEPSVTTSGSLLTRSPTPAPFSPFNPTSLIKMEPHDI

With CGACAT, the binding signal with FLI1 is 1.37 fold enrichment (6-mer frequency, TF over GST control); with ELK1, 1.23 fold enrichment (6-mer frequency, TF over GST control); in the assay with GABPA, 1.25 fold enrichment (6-mer frequency, TF over GST control); in the assay with ERG it was 1.31 fold enrichment (6-mer frequency, TF over GST control); with ELF1 it was 1.25 fold enrichment (6-mer frequency, TF over GST control); in the assay with EHF it was 1.26 fold enrichment (6-mer frequency, TF over GST control). Besides, the binding signal with SPI1 is 1.27 fold enrichment (6-mer frequency, TF over GST control); with SPIB, 1.3 fold enrichment (6-mer frequency, TF over GST control); with ELK3 it was 1.4 fold enrichment (6-mer frequency, TF over GST control); in the assay with FEV it was 1.31 fold enrichment (6-mer frequency, TF over GST control); with ETV5 it was 1.26 fold enrichment (6-mer frequency, TF over GST control); with HSF1, 1.07 fold enrichment (6-mer frequency, TF over GST control). Also, the binding signal with SPIC was 1.32 fold enrichment (6-mer frequency, TF over GST control); with ELF4, 1.32 fold enrichment (6-mer frequency, TF over GST control); with ELK4 it was 1.3 fold enrichment (6-mer frequency, TF over GST control); with ETV2, 1.26 fold enrichment (6-mer frequency, TF over GST control); with ELF3, 1.42 fold enrichment (6-mer frequency, TF over GST control); in the assay with ETV1 it was 1.37 fold enrichment (6-mer frequency, TF over GST control).
